Test results: PubChem BioAssay (NCI)
Where “and” joins values, the source holds several entries; their conditions need not be identical. Identical values can stand only once. About 83,000 compounds went through this panel and 20% of them were active in at least one assay; those are over-represented in the sample as a whole.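 Single-concentration screen, 48 h exposure, 96-well plates. Endpoint: percent growth. Below 10 = active.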 Calls of active or inactive are those of the source.

What follows are compounds tested on MDA-MB-468 breast (assay: NCI-60 one-dose screen, 48 h (100 = growth as untreated, 0 = no growth, -100 = all killed)). Conditions: 10 µM unless noted.
In the case of `OC(c1ccccc1)(c1ccccc1)c1ccccc1-c1ccccc1`, the growth is reported as 69.1% (inactive).
For `CC(=O)Oc1ccc(C2OC(c3ccc4ccccc4c3OC(C)=O)=NN2C(C)=O)c(OC(C)=O)c1` (centres undefined), the growth was -14.4% (active).
With `CCCCOc1ccc(/C=N/NC(N)=S)cc1` the growth was 66.5% (inactive).
`CCOC(=O)c1c(NC(=O)c2ccc(C(F)(F)F)cc2)sc2c(CN3CCN(C)CC3)c(O)ccc12` was tested, and the growth was -80.6% (active).
`O=C(Nc1ccc(Nc2ncnc3sc4c(c23)CCOC4)cc1)Nc1ccc(Cl)c(C(F)(F)F)c1` was tested, and the growth was 83.5% (inactive).
With `N/C(=N\c1nc2ccc([N+](=O)[O-])cc2s1)C(Cl)(Cl)Cl` the growth was 3.78% (active).
With `Cc1csc(-c2nnc(Nc3ccc(Oc4ncccc4-c4ccnc(N)n4)cc3)c3ccccc23)c1` the growth was 41.6% (inactive).
`CCCCCCCCc1cc(Cl)c(O)c(Cl)c1` was tested, and the growth was 119% (inactive).
In the case of `c1ccc(-n2nnnc2-c2cccc3ccccc23)cc1`, the growth is reported as -22.5% (active).
With `O=[N+]([O-])c1cc(Br)cc2c1[nH]c1ccc(Br)cc12` the growth was 70.3% (inactive).
For `CCc1nc(C)cn1C(=O)OCc1nc2nc(Cl)nc(N3CCOCC3)c2[nH]1`, the growth was -54.6% (active).
`CCOC(=O)C(c1ccccc1)N1C(=O)c2ccccc2C1=O` (centres undefined) was tested, and the growth was 137% (inactive).
`CCCN1CCN(c2ccc3nc(-c4ccc5nc(-c6ccc(OCC)cc6)[nH]c5c4)[nH]c3c2)CC1` was tested, and the growth was -67.6% (active).
For `C/C(=C\CCc1ccoc1)CC/C=C(\C)CCCC1COC(=O)C1` (centres undefined), the growth was 97.4% (inactive).
`Nc1[nH]nc(Nc2ccccc2)c1-c1nc2ccccc2s1` was tested, and the growth was 17.5% (inactive).
For `O=CC(O)C(O)C(O)CO` (centres undefined), the growth was 104% (inactive) and 102% (inactive).
For `CCC/C(=N\NC(N)=O)C(OC)OC`, the growth was 103% (inactive).
For `COc1ccc(C)c2sc(N(Cc3cccnc3)C(=O)c3ccc(C#N)cc3)nc12`, the growth was -13.4% (active).
In the case of `CC/C(=C(/c1ccc(O)cc1)c1ccc(OCCN2CCCCCC2)cc1)c1ccc(Cl)cc1`, the growth is reported as 38.6% (inactive).
In the case of `COc1cc(/C=C/c2cc(/C=C/c3ccc(O)c(OC)c3)nc(N)n2)ccc1O`, the growth is reported as -35% (active).
With `C=CC[n+]1c(/C=C2\Sc3ccccc3N2C)sc(-c2ccccc2)c1-c1ccccc1` the growth was 1.16% (active).
`BrCCCc1n(Cc2ccc3ccccc3c2)c2ccccc2[n+]1Cc1ccc2ccccc2c1` was tested, and the growth was -68% (active).
For `COc1ccc(C/C(C)=C(/c2ccc(OCCCN(C)C)cc2)c2ccc(OC(C)=O)cc2)cc1`, the growth was 63.8% (inactive).
`CC(=O)CC(c1ccc([N+](=O)[O-])cc1)c1c(O)c2ccccc2oc1=O` (centres undefined) was tested, and the growth was 104% (inactive).
For `COc1cccc(C2C3=C(COC3=O)N(CCO)c3cc4c(cc32)OCCO4)c1` (centres undefined), the growth was -52.9% (active).
With `COC(=O)CCCNC(=O)C(=O)c1c(O)c(O)c(C(C)C)c2cc(C)c(-c3c(C)cc4c(C(C)C)c(O)c(O)c(C(=O)C(=O)NCCCC(=O)OC)c4c3O)c(O)c12` the growth was -1.3% (active).
For `COc1cc2c(cc1OC)-c1ccc3cc4c(cc3c1N(CCN1CCCC1)C2)OCO4`, the growth was -5.22% (active).
In the case of `COc1cc(Cn2ncc3ccc(NC(=O)c4cc5ccccc5oc4=N)cc32)cc(OC)c1OC`, the growth is reported as 36.8% (inactive).
`COc1cc(/C=C2\C(=O)Nc3ccc(N(C)C)cc32)cc(OC)c1OC` was tested, and the growth was -2.28% (active).
`F` was tested, and the growth was 40.9% [6.87 mM] (inactive).
`COc1ccc(N=Cc2c(O)ccc3c2oc2cc(Cl)c(O)c(Cl)c23)cc1` was tested, and the growth was 72.5% (inactive).
With `C[C@@H](Oc1ccc(C(=O)NS(=O)(=O)C(C)(C)C)cc1C(F)(F)F)c1ccc(Oc2ccccc2)cn1` the growth was -13.5% (active).
`COc1ccc(C2C=C(c3ccc(Cl)cc3)N=C3SC=CN32)c(Br)c1` (centres undefined) was tested, and the growth was 61% (inactive).
With `O=C1Nc2ccc(Cl)cc2/C1=N/c1nc(-c2ccc(F)cc2)cs1` the growth was 27.6% (inactive).
In the case of `C#CCNCCCN1C(=O)c2ccc3c4c(ccc(c24)C1=O)C(=O)N(CCCNCC#C)C3=O`, the growth is reported as -85.6% (active).
For `Nc1cc(C(=O)O)[nH]c(=S)n1`, the growth was 95.3% (inactive).
With `Cn1cc(-c2csc(-c3cn(C)c4ccccc34)n2)c2cnccc21` the growth was -27.1% (active).
In the case of `CCN(CC)CC(=O)Nc1ccc2ncnc(Nc3ccc(Oc4cccc(F)c4)c(Cl)c3)c2c1`, the growth is reported as 13.6% (inactive).
In the case of `COc1ccc(-n2nc(C(=O)NCC(=O)Nc3nc4cc(OC)ccc4s3)c3ccccc3c2=O)cc1`, the growth is reported as -8.37% (active).
